Experimental data: PubChem BioAssay (Tox21)
Several values for one entry are separate records, joined by “and”; a condition that tells them apart may be missing. Identical values can stand only once. Records with an inconclusive call do not appear. Values without a mark were called inactive. Activity calls are given as the source filed them. Calls come from the whole dose curve; as a rule, active = well fitted curve in the direction sought with a large enough effect in the repeat runs; inconclusive = weak or mixed curves; inactive = no such curve, though single readings can be large; an effect the other way counts as inactive or inconclusive.

Target: Luciferin 4-monooxygenase (Photinus pyralis) (UniProt P08659)
Sequence (P08659 whole entry, looked up): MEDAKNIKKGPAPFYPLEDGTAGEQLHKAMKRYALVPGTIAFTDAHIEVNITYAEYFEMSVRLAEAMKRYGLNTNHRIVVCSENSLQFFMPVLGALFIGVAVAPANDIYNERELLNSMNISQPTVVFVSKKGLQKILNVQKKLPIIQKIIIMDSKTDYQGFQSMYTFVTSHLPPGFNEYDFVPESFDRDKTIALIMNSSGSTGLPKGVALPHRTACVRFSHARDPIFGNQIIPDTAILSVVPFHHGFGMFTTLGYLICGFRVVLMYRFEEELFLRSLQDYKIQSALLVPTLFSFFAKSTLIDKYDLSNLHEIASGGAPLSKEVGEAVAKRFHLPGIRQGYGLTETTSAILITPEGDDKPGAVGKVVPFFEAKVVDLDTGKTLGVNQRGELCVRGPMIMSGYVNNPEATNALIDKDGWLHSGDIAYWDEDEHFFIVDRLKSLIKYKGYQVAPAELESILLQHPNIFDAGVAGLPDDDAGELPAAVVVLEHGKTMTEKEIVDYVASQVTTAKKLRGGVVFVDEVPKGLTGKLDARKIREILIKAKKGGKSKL
Experiment: qHTS assay to identify small molecule inhibitors of firefly luciferase (AID 1224835); note: nearly all actives have a fitted effect of over 25% in size
Conditions: purified P. pyralis luciferase, luminescence inhibition; series mostly up to 115 µM; activity change, negative = inhibition: at the top concentration
Summary of the method: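 Quantitative HTS format; KM concentrations of both substrates. Purified P. pyralis FLuc activity quantified from luminescence images.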
% is set by controls: 0 for no effect and ±100 for the full control effect; potency is the fitted concentration of half-maximal effect.

Structure (SMILES) | activity change, negative = inhibition | Potency
COc1ccc2c(c1OC)C(=O)O[C@@H]2[C@H]1c2cc3c(cc2CCN1C)OCO3 | 2.49% | –
CC(Cc1ccc(OCC(=O)O)cc1)NCC(O)c1csc(C(F)(F)F)n1 (centres undefined) | -0.168% | –
Nc1ccc(Cl)cc1C(=O)c1ccccc1F | -2.8% [at 52.9 µM] | –
O=c1c2ccccc2c(=O)c2c1cc(Cl)c1[nH]c3c([nH]c12)c(Cl)cc1c(=O)c2ccccc2c(=O)c13 | – | 56.4 µM (active)
CCc1cccc(C)c1N(C(=O)CCl)[C@@H](C)COC | 0.446% | –
COP(=O)(OC)O/C(=C\Cl)c1cc(Cl)c(Cl)cc1Cl | -0.217% | –
C=Cc1cccc(CCl)c1 | 2.18% [at 300 µM] | –
CNC(C)(C)Cc1ccccc1 | 0.445% [at 52.9 µM] | –
CCC(C)Br (centres undefined) | 0.496% | –
OCC(Br)CBr (centres undefined) | -0.248% | –
ClC1=C(Cl)[C@]2(Cl)[C@H]3[C@H]([C@@H]4C=C[C@H]3C4)[C@@]1(Cl)C2(Cl)Cl | – | inactive
CCOP(=S)(OCC)SC(CCl)N1C(=O)c2ccccc2C1=O (centres undefined) | -4.98% | –
Oc1ccc(Cl)c(Cl)c1 | -13.1% | –
COC(=O)C(C)N(C(=O)c1ccco1)c1c(C)cccc1C (centres undefined) | 2.61% | –
COP(=S)(NC(C)C)Oc1ccc(C)cc1[N+](=O)[O-] (centres undefined) | -8.47% | –
Clc1ccc(C(Cl)(Cl)Cl)cc1Cl | -14.6% | –
Cc1ccc(C)c2ccccc12 | -0.608% | –
COc1cnc(OC)n2nc(NS(=O)(=O)c3c(OCC(F)F)cccc3C(F)(F)F)nc12 | -0.575% | –
CC(O)C(=O)[O][Hg][c]1ccccc1 (centres undefined) | – | 3.99 µM (active)

Structure (SMILES) | activity change, negative = inhibition | Potency
CCCCCON=O | -5.53% | –
CNC(=O)/C=C(\C)OP(=O)(OC)OC | 3.6% | –
CC(C)N(C(=O)SC/C(Cl)=C/Cl)C(C)C | 0.263% | –
CC[N+]1(CC)CCC(OC(=O)C(O)(c2ccccc2)c2ccccc2)C1 (centres undefined) | -2.19% [at 52.9 µM] | –
[O]=[Cr](=[O])([OH])[O][Cr](=[O])(=[O])[OH] | -11.6% | –
C[C@@H]1CC2=CC(=O)CC[C@@H]2[C@H]2CC[C@@]3(C)[C@@H](CC[C@]3(C)O)[C@@H]21 | 4.93% [at 52.9 µM] | –
CCCCc1ccccc1 | -0.964% | –
CC(=O)C(Cl)C(=O)N(C)C (centres undefined) | 3.21% | –
Clc1ccc(C2(Cn3cncn3)OCCO2)c(Cl)c1 | 1.81% | –
CCC1COC(Cn2cncn2)(c2ccc(Cl)cc2Cl)O1 (centres undefined) | 1.41% | –
COc1c2c(cc3c1OCO3)CCN(C)C2 | 5.5% [at 52.9 µM] | –
CNC(=O)Oc1cc(C)cc(C(C)C)c1 | 0.438% | –
CSC(C)(C)/C=N/O | 0.626% | –
Nc1cc(Cl)ccc1Cl | -2.49% | –
C=CCBr | -1.04% | –
CC[C@H](C)[C@H]1O[C@]2(C=C[C@@H]1C)C[C@@H]1C[C@@H](C/C=C(\C)[C@@H](O[C@H]3C[C@H](OC)[C@@H](O[C@H]4C[C@H](OC)[C@@H](NC)[C@H](C)O4)[C@H](C)O3)[C@@H](C)/C=C/C=C3\CO[C@@H]4[C@H](O)C(C)=C[C@@H](C(=O)O1)[C@]34O)O2 | -0.393% | –
N#CCCl | 0.846% | –
c1cc[n+]2c(c1)-c1cccc[n+]1CC2 | -0.0494% [at 52.9 µM] | –
CN=C=O | 1.75% | –

Test system: not listed separately
Experiment: qHTS assay to identify small molecule agonists of the constitutive androstane receptor (CAR) signaling pathway - cell viability counter screen (AID 1224836); note: nearly all actives have a fitted effect of over 45% in size
Conditions: HepG2-CYP2B6-hCAR viability, CellTiter-Fluor, 23 h, PK11195 added to every well; series mostly up to 92.4 µM; viability change, negative = cytotoxic: at the top concentration
Summary of the method: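 Multiplexed viability check: HepG2-CYP2B6-hCAR cells, 15-point compound dosing, 0.75 uM PK11195 final, 23 h at 37 C, CellTiter-Fluor fluorescence.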

Structure (SMILES) | Potency | viability change, negative = cytotoxic
COc1ccc2c(c1OC)C(=O)O[C@@H]2[C@H]1c2cc3c(cc2CCN1C)OCO3 | 7.62 µM (active) | –
CC(Cc1ccc(OCC(=O)O)cc1)NCC(O)c1csc(C(F)(F)F)n1 (centres undefined) | – | -14.4%
Nc1ccc(Cl)cc1C(=O)c1ccccc1F | – | -8.66% [at 42.5 µM]
O=c1c2ccccc2c(=O)c2c1cc(Cl)c1[nH]c3c([nH]c12)c(Cl)cc1c(=O)c2ccccc2c(=O)c13 | – | 1.58%
CCc1cccc(C)c1N(C(=O)CCl)[C@@H](C)COC | – | -14.8%
COP(=O)(OC)O/C(=C\Cl)c1cc(Cl)c(Cl)cc1Cl | – | -6.31%
C=Cc1cccc(CCl)c1 | – | 0.188% [at 240 µM]
CNC(C)(C)Cc1ccccc1 | – | 4.33% [at 42.5 µM]
CCC(C)Br (centres undefined) | – | 7.39%
OCC(Br)CBr (centres undefined) | – | 4.12%
ClC1=C(Cl)[C@]2(Cl)[C@H]3[C@H]([C@@H]4C=C[C@H]3C4)[C@@]1(Cl)C2(Cl)Cl | inactive | –
CCOP(=S)(OCC)SC(CCl)N1C(=O)c2ccccc2C1=O (centres undefined) | – | -3.75%
Oc1ccc(Cl)c(Cl)c1 | – | 4.66%
COC(=O)C(C)N(C(=O)c1ccco1)c1c(C)cccc1C (centres undefined) | – | 1.91%
COP(=S)(NC(C)C)Oc1ccc(C)cc1[N+](=O)[O-] (centres undefined) | – | -16.1%
Clc1ccc(C(Cl)(Cl)Cl)cc1Cl | – | -4.34%
Cc1ccc(C)c2ccccc12 | – | -1.76%
COc1cnc(OC)n2nc(NS(=O)(=O)c3c(OCC(F)F)cccc3C(F)(F)F)nc12 | – | 1.91%

Structure (SMILES) | Potency | viability change, negative = cytotoxic
CC(O)C(=O)[O][Hg][c]1ccccc1 (centres undefined) | 4.86 µM (active) | –
CCCCCON=O | – | -0.22%
CNC(=O)/C=C(\C)OP(=O)(OC)OC | – | -0.241%
CC(C)N(C(=O)SC/C(Cl)=C/Cl)C(C)C | – | 2.23%
[O]=[Cr](=[O])([OH])[O][Cr](=[O])(=[O])[OH] | 15.5 µM (active) and 15.3 µM (active) | –
C[C@@H]1CC2=CC(=O)CC[C@@H]2[C@H]2CC[C@@]3(C)[C@@H](CC[C@]3(C)O)[C@@H]21 | – | -1.58% [at 42.5 µM]
CCCCc1ccccc1 | – | 3.73%
CC(=O)C(Cl)C(=O)N(C)C (centres undefined) | – | -8.61%
Clc1ccc(C2(Cn3cncn3)OCCO2)c(Cl)c1 | – | 2.09%
CCC1COC(Cn2cncn2)(c2ccc(Cl)cc2Cl)O1 (centres undefined) | – | -6.24%
COc1c2c(cc3c1OCO3)CCN(C)C2 | – | 0.145% [at 42.5 µM]
CNC(=O)Oc1cc(C)cc(C(C)C)c1 | – | -0.361%
CSC(C)(C)/C=N/O | – | 0.385%
Nc1cc(Cl)ccc1Cl | – | 0.642%
C=CCBr | – | 4.34%
CC[C@H](C)[C@H]1O[C@]2(C=C[C@@H]1C)C[C@@H]1C[C@@H](C/C=C(\C)[C@@H](O[C@H]3C[C@H](OC)[C@@H](O[C@H]4C[C@H](OC)[C@@H](NC)[C@H](C)O4)[C@H](C)O3)[C@@H](C)/C=C/C=C3\CO[C@@H]4[C@H](O)C(C)=C[C@@H](C(=O)O1)[C@]34O)O2 | 12.2 µM (active) | –
N#CCCl | – | -6.47%
CN=C=O | – | 6.51%
